The supplement of paper PMC6555819

Test system: VDR:RXRa (NR concentration 270 nM, RXRa partner concentration 90 nM)
Experiment: PBM binding z-score (relative to random genomic background probes); higher = stronger binding; sequences stand for … in GC…GCGATTGACAGCGTAGAATGAAGG
Description: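 Protein-binding microarray (Agilent 4x180K custom design, double-stranded 60-nt probes: 5' GC cap, 34-nt variable region, 24-nt constant primer region; full probe sequence given). Purified or IVT nuclear receptor:RXRα heterodimers (3:1 NR:RXRα, mostly 270:90 nM) or homodimers were incubated for 1 h in PBS with 2% milk and no ligand, then detected with Alexa488 antibodies. Fluorescence from o1-orientation probes (~5 replicates averaged) was converted to z-scores against 500 random hg19 background probes. Variable regions are seed direct-repeat (DR0–DR5) sites, all their single-nucleotide variants and half-site ablations.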

Row | Sequence | PBM binding z-score
1 | TCATGTAGATCAAAGGTTAAGAAAGCCGAAGCCT | 1.66
2 | TCGAGTAGGTTAGGCGCATTCAGAATGGCGTCGA | -0.563
3 | CCTACTGGGCTACGAAAGGTCATTGATTCAGTGA | 3.71
4 | TCTTGTAGATCAGCAGGTTAAGACAGCTGGCCAA | 0.176
5 | TTACCAAGGTGAAGGTCGTTCATCCCTCTGTAGA | 1.74
6 | CCTAGTTGGTCAGGACGTCACACACCGGATATGA | 0.236
7 | CAGCCTAGGTCAGGGCAAGTATAGGAGGAACGTT | 0.782
8 | TAGCCGAGGTCATTGGGCCAGTATAGTACGCATC | 5.59
9 | TTACCAAGGTGAAGGCCGTTGATCCCTCTGTAGA | -0.121
10 | CCTCGGAGGACAGAATGTCAGAGCTGTCCGCTTT | -0.778
11 | GCTTACGGGTCAAAGGATATAGCATGAATAGAAT | 3.16
12 | CCTCGGAGGACATCAGGAGGTCAGAGCTGCCAGA | 1.99
13 | GATACAGGGTCAGCTAGGGGCCAGAGTATGGAAA | 3.31
14 | TCTAGTTGGTCCAAGGTCACACACTCGAAATGCG | 3.77
15 | AGAATGAGGATATACGTAGATCAGGGAAGAAAGT | -0.427
16 | TCTTGTCGATCAGCAGGTTAAGAAAGCTGGCCAA | 0.358
17 | CCGAATGGGGCATAAGGTTACCATAAGCCAGCCC | 0.232
18 | CCTTACGGGTCACTGACAGGTTATAGCATTTGGA | 3.8
19 | TAGCCTAGGTCATTCAGAGGCCAGTATAGAAAGC | 2.84
20 | CCTGCTAGGTCAATGGTCATCTAAAGCAGCTCGC | 1.31

Row | Sequence | PBM binding z-score
21 | CAAACTAGGACACAGAGGTCAAAGTCCGTGCGTA | 5.69
22 | TCTTGTAGATCAAGCGGGTTAAGAAAGCCTGAGT | 0.54
23 | CAAACTAGGTCAAAGGTCAATGTCGAGCCAACCA | 6.33
24 | CGTAAAAGTTCAAGGTAACGTAACAGAAAGCAGC | 3.38
25 | GGAACGAGGGCAAAGTTGATAGCGTCTGTCGACG | 1.39
26 | CGTCCAAGGTCAAGATCAGTGAAAGAGACTCGAA | 3.61
27 | GCTCGGAGGACAAGGTAAGAGCTTTGTCCGTAGA | -0.675
28 | CCTACTGGGCCAAAAAGGTCATAGATGCCGATAA | 4.4
29 | CCGAGTAGGTTATGGGACATTCAGGCAACGGTGA | 0.258
30 | GCATCTAGGTAATACAAGGTGAAAGTCCGATTGT | 0.32
31 | AGTCAAAGTACAGGACGAGGTAACGTAAAGCACG | -0.143
32 | TCTTGTAGATCAATAGAGGTTAATAAAGTGCGCT | 1.84
33 | CCTAGCAGGCCAATCCGGGTCACTCAAGGCTTGA | 2
34 | TCATGTAGATCAATAGAGGTTAAGAAAGTGCGCT | 1.93
35 | CTCGAAAGGTCGGTTGTGGTGAGTATACGGATAA | 1.05
36 | ACTAGCGGGCCAAGTTTGGGTCACTCAAACAAAG | 0.318
37 | TCTAGCAGGCCAGAGGGTCACTGAAGAGGTACGG | 1.52
38 | CTCGAAAGGTCGGTTTAGGTGAGTATACGGATAA | 1.28
39 | ATATGTAGGTTATCGGGTCATCCAGTTTGCGCAT | 5.43
40 | CATACTGGGCCATCAGGTCATTGATATCAACGTT | 2.28
